Each structure is given as a SMILES string. Values joined by “and” are separate entries in the source; they are usually repeats but may differ in a detail not shown here. Equal entries are not always repeated. Results filed as inconclusive are left out. Active and inactive are the calls of the source. Unless noted, the call rests on the fitted dose curve; in most records, active means well fitted curve in the direction sought with a large enough effect; inconclusive means small, poorly fitted or top-dose-only effect, or another doubt; inactive means no such curve, though single readings can be large; an effect the other way counts as inactive or inconclusive.

Test [1] deals with Androgen receptor (Homo sapiens) (UniProt P10275). The experiment in a line: qHTS assay for small molecule antagonists of androgen receptor signaling (AID 588516; active means well fitted curve in the direction sought with a large enough effect in the signal ratio, with a control signal flat, not every such curve was filed as active; the % refers to the signal ratio; further: potency means the concentration at half of the fitted maximal effect). The method in brief: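 AR-UAS-bla GripTite HEK 293 cells (2000/well) treated with compound titrations plus 10 nM R1881 for 16 h at 37C. Beta-lactamase read by CCF4 FRET (460/530 nm); IC50 from Hill fits, normalized to R1881 and DMSO control wells.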
For orientation: In qHTS, concentration-response curves come from the screen itself.

The target of test [2] is Peroxisome proliferator-activated receptor gamma (Homo sapiens) (UniProt P37231). The experiment in a line: qHTS assay for small molecule agonists of peroxisome proliferator-activated receptor gamma signaling (AID 588536; active means well fitted curve in the direction sought with a large enough effect in the signal ratio, with a control signal flat, not every such curve was filed as active; the % refers to the signal ratio;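 further: 0% = DMSO basal wells and 100% = rosiglitazone at 2 µM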). The procedure, abridged: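 Compound treatment: 16 h, 37 C, HEK293 GeneBLAzer cells. Detection: CCF4, 2 h RT. Values: Hill-fit EC50, efficacy as % of 2 uM rosiglitazone.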
Chain of Peroxisome proliferator-activated receptor gamma (Homo sapiens) (P37231 whole entry, looked up): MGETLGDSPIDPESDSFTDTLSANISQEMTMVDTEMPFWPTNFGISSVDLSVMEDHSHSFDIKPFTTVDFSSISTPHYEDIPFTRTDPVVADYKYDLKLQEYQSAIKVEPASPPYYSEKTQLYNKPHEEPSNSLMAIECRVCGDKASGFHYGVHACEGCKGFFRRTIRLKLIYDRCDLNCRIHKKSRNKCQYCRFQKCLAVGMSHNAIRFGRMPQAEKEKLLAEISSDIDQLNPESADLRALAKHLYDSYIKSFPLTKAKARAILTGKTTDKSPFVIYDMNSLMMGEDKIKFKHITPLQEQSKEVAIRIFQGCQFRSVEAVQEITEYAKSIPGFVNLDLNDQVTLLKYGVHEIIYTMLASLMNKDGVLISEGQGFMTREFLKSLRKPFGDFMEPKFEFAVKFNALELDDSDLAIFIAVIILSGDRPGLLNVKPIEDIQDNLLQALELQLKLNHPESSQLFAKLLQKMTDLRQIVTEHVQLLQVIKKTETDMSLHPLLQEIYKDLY

Test [3] has the same target. The experiment in a line: qHTS assay for small molecule antagonists of peroxisome proliferator-activated receptor gamma signaling (AID 588537; active means well fitted inhibition curve with a large enough effect in the signal ratio, with a control signal flat, not every such curve was filed as active; the % refers to the signal ratio;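 further: reporter cells co-stimulated with 50 nM rosiglitazone agonist during compound treatment; % of control where 0% means no effect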). The method in brief:
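HEK293 cells, PPAR-gamma-UAS-bla, 3000/well. Pre-incubation 6-6.5 h, 37 C. Compound titration with rosiglitazone 50 nM final, 16 h. CCF4 dye, 2 h RT, dual-emission fluorescence.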

Test [4] in a line: qHTS assay for small molecule agonists of retinoid X receptor alpha signaling (AID 588544). Particulars: HEK293T RXRa-UAS-bla, beta-lactamase reporter, 18 h; 530 nm emission.
Test [5] concerns the target Thyroid hormone receptor beta (Homo sapiens) (UniProt P10828). The experiment in a line: qHTS assay for small molecule agonists of thyroid hormone receptor beta signaling (AID 588545; calls by dose curve). The method in brief:
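Agonist-mode beta-lactamase reporter assay, HEK 293 cells, 2% charcoal/dextran FBS; cells plated 4 hrs, compound 18 hrs at 37 C, CCF4 2 hrs RT. Normalized to 10 nM T3 (100%) and DMSO (0%); Hill fit gives EC50, efficacy.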

A short description of test [6]: qHTS assay for small molecule antagonists of retinoid X receptor alpha signaling (AID 588546; active means well fitted inhibition curve with a large enough effect in the signal ratio, with a control signal flat, not every such curve was filed as active; the % refers to the signal ratio;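 further: cells stimulated with 9-cis-retinoic acid as agonist; on the % scale 0 is the no-effect control and ±100 the full control effect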). Particulars: HEK293T RXRa-UAS-bla, beta-lactamase ratio, antagonist mode; measured here: W530 green channel, cytotoxicity proxy. The method in brief:
(§1)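 Beta-lactamase reporter inhibition, read as CCF4 fluorescence ratio (ex 405, em 460/530 nm) after 2 h at RT. HEK293T UAS-bla cells, 2500/well, were stimulated with 9-cis-RA at 500 or 100 nM final alongside test compound for 18 h at 37 C.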

Test [7] addresses Retinoic acid receptor RXR-alpha (Homo sapiens) (UniProt P19793). The test is described as above. Particulars: HEK293T RXRa-UAS-bla, beta-lactamase ratio, antagonist mode. The method in brief: as §1
Test [8] deals with Thyroid hormone receptor beta (Homo sapiens) (UniProt P10828). The experiment in a line: qHTS assay for small molecule antagonists of thyroid hormone receptor beta signaling (AID 588547; active means well fitted inhibition curve with a large enough effect in the signal ratio, with a control signal flat, not every such curve was filed as active; the % refers to the signal ratio;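 further: cells stimulated with 0.4 nM T3 agonist during compound exposure; on the % scale 0 is the no-effect control and ±100 the full control effect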). Particulars: TR-UAS-bla HEK293, beta-lactamase ratio, antagonist mode, 18 h. The procedure, abridged: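 TR-UAS-bla GripTite HEK293 cells in 2% charcoal/dextran FBS medium were preincubated 4 h at 37 C, given compound (0.59 nM to 92 uM) plus 0.4 nM T3 (final) for 18 h, then CCF4 for 2 h at RT; Hill fit gave IC50.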
Chain of Thyroid hormone receptor beta (Homo sapiens) (P10828 whole entry, looked up): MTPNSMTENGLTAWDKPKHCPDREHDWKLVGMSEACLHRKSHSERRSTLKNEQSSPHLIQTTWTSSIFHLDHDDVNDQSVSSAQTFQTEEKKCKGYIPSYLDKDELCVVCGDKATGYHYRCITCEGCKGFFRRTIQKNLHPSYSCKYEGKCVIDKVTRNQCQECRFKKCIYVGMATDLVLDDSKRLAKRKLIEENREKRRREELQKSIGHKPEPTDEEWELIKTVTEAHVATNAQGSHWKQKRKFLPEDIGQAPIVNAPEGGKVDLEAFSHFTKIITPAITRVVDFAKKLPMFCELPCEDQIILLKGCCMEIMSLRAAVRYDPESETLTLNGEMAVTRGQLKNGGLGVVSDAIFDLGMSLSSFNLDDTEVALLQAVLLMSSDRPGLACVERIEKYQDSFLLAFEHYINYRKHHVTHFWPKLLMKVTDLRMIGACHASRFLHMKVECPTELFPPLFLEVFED

Test [9] can be described thus: qHTS assay for small molecule activators of the p53 signaling pathway (AID 651743; active means well fitted activation curve with a large enough effect in the signal ratio, not every such curve was filed as active; the % refers to the signal ratio; further: % of control where 0% means no effect). Particulars: HCT-116 p53RE-bla, beta-lactamase FRET ratio, 16 h; activation: stronger effect = higher value. The method in brief: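 Here HCT-116 cells with an integrated p53-responsive beta-lactamase gene were incubated with compounds (16 hours, 37 C) after a 5-hour plating period; beta-lactamase activity was detected as fluorescence intensity via B/G FRET substrate.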

Test [10] can be described thus: qHTS assay for small molecule disruptors of the mitochondrial membrane potential - 5 hr assay (AID 651755; calls by dose curve; further: potency means the concentration at half of the fitted maximal effect; nearly all actives have a fitted effect of over 40% in size). The procedure, abridged: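 Seed HepG2 overnight, add compound, incubate 5 hr at 37C and 5% CO2, stain 30 min with Mito-MPS, then measure monomer (490/535 nm) and aggregate (540/590 nm) fluorescence.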
For test [11], the target named is Tumor necrosis factor (Homo sapiens) (UniProt P01375). The experiment in a line: qHTS assay to identify small molecules that stimulate Tumor Necrosis Factor-alpha (TNF-alpha) secretion (AID 651757; active means well fitted curve in the direction sought with a large enough effect in the signal ratio; the % refers to the signal ratio; further: 0% is about no effect). The method in brief: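 THP-1 cells, 3000/well; compound 17 hrs, 37 C; add cryptate/XL665 anti-TNF-alpha antibody pair; 3 hr RT; TR-FRET (HTRF) read of secreted TNF-alpha. Quantitative HTS format.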
Chain of Tumor necrosis factor (Homo sapiens) (P01375 whole entry, looked up): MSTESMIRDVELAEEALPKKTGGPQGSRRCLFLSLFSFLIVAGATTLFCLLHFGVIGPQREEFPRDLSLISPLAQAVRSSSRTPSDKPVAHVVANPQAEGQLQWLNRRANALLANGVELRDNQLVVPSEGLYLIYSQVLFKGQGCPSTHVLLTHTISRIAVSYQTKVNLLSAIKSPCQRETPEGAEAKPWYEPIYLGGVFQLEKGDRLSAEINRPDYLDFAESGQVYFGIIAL

Test [12] is described as follows: qHTS assay for environmental chemicals that activate the Aryl hydrocarbon Receptor (AhR) signaling pathway (AID 651777). Further: % of control where 0% means no effect; nearly all actives have a fitted effect of over 15% in size. Particulars: 1A2-DRE human hepatoma cells, luciferase, 24 h; activation: stronger effect = higher value. The procedure, abridged: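 Luminescence read-out: One-Glo added for 30 min at RT after 24 hr compound treatment (37 C, 5% CO2) of human hepatoma cells expressing a DRE/CYP1A2 promoter–luciferase reporter; increased signal indicates AhR activation.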

For test [13], the target named is Peroxisome proliferator-activated receptor alpha (Homo sapiens) (UniProt Q07869). The experiment in a line: qHTS assay for small molecule agonists of the peroxisome proliferator-activated receptor alpha (PPARalpha) signaling pathway (AID 651778). Further: % of control where 0% means no effect. Particulars: PathHunter PPARalpha complementation, chemiluminescence, 6 h; stronger effect = higher value. The procedure, abridged:
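Cells plated at 2,000/well and held overnight at 37 C, 5% CO2, then compound added by pin tool for 6 hr; after PathHunter detection reagent and 60 min at room temperature, chemiluminescence from enzyme complementation was read.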

For test [14], the target named is Nuclear receptor ROR-gamma (Homo sapiens) (UniProt P51449). The experiment in a line: qHTS assay for small molecule antagonists of the retinoid-related orphan receptor gamma (ROR-gamma) signaling pathway (AID 651802). Further: potency means the concentration at half of the fitted maximal effect; nearly all actives have a fitted effect of over 60% in size. The method in brief:
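Luciferase read-out: ONE-Glo luminescence after 30 min at room temperature, following 16hr doxycycline induction at 37C, 5% CO2 of CHO cells with TET-inducible ROR and RORE-LUC reporter; decreased luminescence = reduced reporter activity.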

Test [15] is described as follows: qHTS assay for small molecule agonists of the antioxidant response element (ARE) signaling pathway measured by Nrf2-dependant transcriptional activity (AID 720636; active means well fitted curve in the direction sought with a large enough effect in the repeat runs; an effect the other way counts as inactive or inconclusive;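 further: HepG2 cells with an ARE-driven luciferase reporter; % of control where 0% means no effect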). The method in brief:
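HepG2 ARE-luc reporter line, 1% dialyzed FBS; 6 hr attachment at 37 C, compound pinned in, 16 hr at 37 C/5% CO2; ONE-Glo, 30 min RT, luminescence read.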

A short description of test [16]: qHTS assay for small molecule agonists of the antioxidant response element (ARE) signaling pathway measured by Nrf2-dependant transcriptional activity - cell viability counter screen (AID 720653; active means well fitted curve in the direction sought with a large enough effect in the repeat runs; an effect the other way counts as inactive or inconclusive; further: on the % scale 0 is the no-effect control and ±100 the full control effect). Particulars: ARE-bla HepG2 viability, CellTiter-Glo ATP luminescence, 16 h; stronger effect = lower value. The method in brief:
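ARE-bla HepG2 cells (2,000/well) rested 5 hrs at 37C/5% CO2, then exposed to compounds in DMSO for 16 hrs. Viability was read in the same wells as intracellular ATP by luminescence, 30 min at room temperature after reagent addition.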

The nature of test [17]: qHTS assay for cell viability of HEK293 cells (AID 743288). Further: on the % scale 0 is the no-effect control and ±100 the full control effect; nearly all actives have a fitted effect of over 50% in size. Particulars: ATP luminescence (CellTiter-Glo), 18 h; max response: stronger effect = lower value. The method in brief:
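Steps: plate 2,000 parental HEK293 cells per well; incubate ≥5 h, 37 C; add compounds in DMSO; incubate 18 h, 37 C; add CellTiter-Glo; wait 30 min at room temperature; read luminescence.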

The nature of test [18]: qHTS assay for cell viability of the p53RE-bla HCT-116 cell line (AID 743292). Further: on the % scale 0 is the no-effect control and ±100 the full control effect; nearly all actives have a fitted effect of over 55% in size. The method in brief: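 Luminescent ATP quantitation (CellTiter-Glo) served as the viability read-out; reagent was added after 16 h compound exposure at 37 C and read after 30 min at room temperature. Cells: p53RE-bla HCT-116, 4,000 per well.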
Test [19] addresses Catechol O-methyltransferase (Homo sapiens) (UniProt P21964). The experiment in a line: Confirmatory Screen for Target Class Profiling of Small Molecule Inhibitors of Methyltransferases (AID 1745852; calls by dose curve; further: potency means the concentration at half of the fitted maximal effect). Particulars: MTase-Glo luminescence, SAH detection, recombinant enzyme; measured here: COMT max response; stronger effect = lower value.
Test [20] addresses Guanidinoacetate N-methyltransferase (Homo sapiens) (UniProt Q14353). The test is described as above. Particulars: MTase-Glo luminescence, SAH detection, recombinant enzyme; activity change, negative = inhibition: at 85.7 µM (top of the series) unless noted.
Test [21] addresses Nicotinamide N-methyltransferase (Homo sapiens) (UniProt P40261). Described as above. Particulars: MTase-Glo luminescence, SAH detection, recombinant enzyme; measured here: NNMT max response; stronger effect = lower value.
Test [22] addresses Phenylethanolamine N-methyltransferase (Homo sapiens) (UniProt P11086). The test is described as above. Particulars: MTase-Glo luminescence, SAH detection, recombinant enzyme; measured here: PNMT max response; stronger effect = lower value.
The target of test [23] is Glutathione peroxidase 1 (Homo sapiens) (UniProt P07203). The experiment in a line: Primary qHTS Assay for Inhibitors of Recombinant Selenoprotein Glutathione Peroxidase 1 (GPX1) (AID 1845191). Further: on the % scale 0 is the no-effect control and ±100 the full control effect; nearly all actives have a fitted effect of over 65% in size. The method in brief:
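GPX1 10 nM, GR 100 nM, GSH 1 mM, NADPH 0.5 mM, CHP 0.5 mM (final). 30-min cpd preincubation, RT. Ex340/Em450 read t=0, t=15 min.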

In test [24] the target is Nuclear receptor subfamily 1 group I member 2 (Rattus norvegicus) (UniProt Q9R1A7). The experiment in a line: qHTS assay for small molecule activators of the rat pregnane X receptor (rPXR) signaling pathway (AID 651751; call rule not given here; further: 0% is about no effect). Particulars: rPXR reporter cells, luciferase (One-Glo), 24 h.
Chain of Nuclear receptor subfamily 1 group I member 2 (Rattus norvegicus) (Q9R1A7 whole entry, looked up): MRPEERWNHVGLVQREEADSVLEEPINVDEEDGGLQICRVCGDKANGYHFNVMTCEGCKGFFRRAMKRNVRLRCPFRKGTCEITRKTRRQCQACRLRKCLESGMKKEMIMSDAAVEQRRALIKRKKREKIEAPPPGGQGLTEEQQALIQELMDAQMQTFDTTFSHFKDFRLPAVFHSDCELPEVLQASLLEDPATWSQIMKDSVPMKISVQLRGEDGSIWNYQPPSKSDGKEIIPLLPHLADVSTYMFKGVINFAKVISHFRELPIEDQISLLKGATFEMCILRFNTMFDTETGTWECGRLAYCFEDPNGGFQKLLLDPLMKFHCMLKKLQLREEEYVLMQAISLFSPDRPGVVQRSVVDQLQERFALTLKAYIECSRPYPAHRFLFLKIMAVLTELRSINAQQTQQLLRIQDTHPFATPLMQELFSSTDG

Chain of Peroxisome proliferator-activated receptor alpha (Homo sapiens) (Q07869 whole entry, looked up): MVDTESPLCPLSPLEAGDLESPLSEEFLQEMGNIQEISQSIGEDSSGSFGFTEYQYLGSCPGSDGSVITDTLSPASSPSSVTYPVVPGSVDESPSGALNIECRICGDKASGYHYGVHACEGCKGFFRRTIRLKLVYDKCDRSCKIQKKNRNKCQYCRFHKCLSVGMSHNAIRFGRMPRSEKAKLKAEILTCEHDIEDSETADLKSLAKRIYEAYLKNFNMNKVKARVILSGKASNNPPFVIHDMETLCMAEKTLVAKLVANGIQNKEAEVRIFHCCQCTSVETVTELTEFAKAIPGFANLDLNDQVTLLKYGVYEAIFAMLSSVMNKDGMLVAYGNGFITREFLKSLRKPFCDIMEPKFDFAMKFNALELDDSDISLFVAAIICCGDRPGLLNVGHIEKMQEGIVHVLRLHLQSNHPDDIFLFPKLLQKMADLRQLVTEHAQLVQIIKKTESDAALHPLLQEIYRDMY
Chain of Catechol O-methyltransferase (Homo sapiens) (P21964 whole entry, looked up): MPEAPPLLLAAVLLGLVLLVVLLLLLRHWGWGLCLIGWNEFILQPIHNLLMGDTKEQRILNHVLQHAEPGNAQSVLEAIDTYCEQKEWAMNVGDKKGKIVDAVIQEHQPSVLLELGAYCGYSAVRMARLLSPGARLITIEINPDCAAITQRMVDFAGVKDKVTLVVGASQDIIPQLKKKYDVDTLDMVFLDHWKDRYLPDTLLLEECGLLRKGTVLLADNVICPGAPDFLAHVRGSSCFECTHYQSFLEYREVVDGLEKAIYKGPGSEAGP
Chain of Nuclear receptor ROR-gamma (Homo sapiens) (P51449 whole entry, looked up): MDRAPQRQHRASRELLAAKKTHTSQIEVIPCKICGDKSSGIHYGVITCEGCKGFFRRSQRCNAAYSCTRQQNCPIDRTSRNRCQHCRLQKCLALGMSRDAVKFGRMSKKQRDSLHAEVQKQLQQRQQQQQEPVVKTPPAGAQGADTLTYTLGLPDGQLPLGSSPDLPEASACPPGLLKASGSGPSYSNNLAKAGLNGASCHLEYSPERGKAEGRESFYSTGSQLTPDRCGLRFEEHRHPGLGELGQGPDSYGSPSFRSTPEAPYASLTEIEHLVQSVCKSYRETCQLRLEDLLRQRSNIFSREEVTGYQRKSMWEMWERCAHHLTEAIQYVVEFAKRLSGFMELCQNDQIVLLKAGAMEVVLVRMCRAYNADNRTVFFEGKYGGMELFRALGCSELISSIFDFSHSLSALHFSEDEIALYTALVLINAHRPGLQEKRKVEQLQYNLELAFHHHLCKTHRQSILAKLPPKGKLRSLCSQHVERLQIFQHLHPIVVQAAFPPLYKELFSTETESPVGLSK
Chain of Nicotinamide N-methyltransferase (Homo sapiens) (P40261 whole entry, looked up): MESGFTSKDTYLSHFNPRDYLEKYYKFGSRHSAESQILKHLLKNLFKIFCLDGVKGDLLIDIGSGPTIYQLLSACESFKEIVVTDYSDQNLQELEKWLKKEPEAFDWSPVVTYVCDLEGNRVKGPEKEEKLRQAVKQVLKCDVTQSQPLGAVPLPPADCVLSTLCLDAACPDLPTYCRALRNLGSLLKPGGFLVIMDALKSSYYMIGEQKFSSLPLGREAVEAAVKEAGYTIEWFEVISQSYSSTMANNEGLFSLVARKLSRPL
Chain of Phenylethanolamine N-methyltransferase (Homo sapiens) (P11086 whole entry, looked up): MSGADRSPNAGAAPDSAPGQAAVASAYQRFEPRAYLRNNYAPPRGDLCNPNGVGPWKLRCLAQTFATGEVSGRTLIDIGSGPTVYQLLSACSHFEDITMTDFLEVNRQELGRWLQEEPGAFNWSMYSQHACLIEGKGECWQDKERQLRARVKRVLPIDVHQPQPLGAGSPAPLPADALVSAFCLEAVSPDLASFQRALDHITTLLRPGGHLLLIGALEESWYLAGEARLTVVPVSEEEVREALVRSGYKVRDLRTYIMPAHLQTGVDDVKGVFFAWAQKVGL
Chain of Retinoic acid receptor RXR-alpha (Homo sapiens) (P19793 whole entry, looked up): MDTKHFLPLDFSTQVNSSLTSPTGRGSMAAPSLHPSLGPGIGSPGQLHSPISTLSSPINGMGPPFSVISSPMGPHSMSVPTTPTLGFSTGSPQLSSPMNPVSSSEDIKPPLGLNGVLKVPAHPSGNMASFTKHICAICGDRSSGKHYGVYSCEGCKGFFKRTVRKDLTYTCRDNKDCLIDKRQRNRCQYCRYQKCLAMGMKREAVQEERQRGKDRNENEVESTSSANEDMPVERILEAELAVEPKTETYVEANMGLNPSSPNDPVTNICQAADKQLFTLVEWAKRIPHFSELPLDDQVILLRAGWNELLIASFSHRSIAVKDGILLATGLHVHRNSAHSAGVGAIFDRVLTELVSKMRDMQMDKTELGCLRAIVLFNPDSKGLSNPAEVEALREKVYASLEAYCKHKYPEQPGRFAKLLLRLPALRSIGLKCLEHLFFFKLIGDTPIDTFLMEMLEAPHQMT
Chain of Glutathione peroxidase 1 (Homo sapiens) (P07203 whole entry, looked up): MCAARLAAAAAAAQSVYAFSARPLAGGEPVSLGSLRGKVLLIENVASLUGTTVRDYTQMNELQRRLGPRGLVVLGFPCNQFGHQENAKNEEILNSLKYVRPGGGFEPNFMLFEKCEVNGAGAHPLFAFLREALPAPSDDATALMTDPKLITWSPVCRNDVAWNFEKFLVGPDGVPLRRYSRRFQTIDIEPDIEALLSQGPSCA

For `C[C@H]1CCCC(=O)CCC/C=C/c2cc(O)cc(O)c2C(=O)O1`, the Potency in test [1] was 44.7 µM (active); in test [10], 33.5 µM (active) and 37.6 µM (active); in test [14], 42.2 µM (active); in test [20], 17.1 µM (active). The outcome in test [2], in [5], in [11] and in test [15] was “inactive” each time. Moreover, the Potency entry in test [3], in [18] and in test [23] was “inactive” throughout. The max response is -13.4% and 26.9% in test [4]; 17.7% in [6]; -20.8% (inactive) in [7]; -0.403% (inactive) and -3.88% (inactive) and -0.278% (inactive) in test [13]; -27% (inactive) and -18.5% (inactive) in test [16]; -26.5% (inactive) and -8.31% (inactive) and -15% (inactive) in test [17]. Besides, in [24], the max response was -12.4% (inactive) and -5.06% (inactive) and -7.58% (inactive). Moreover, the activity change % (negative = inhibition) in [8] is -19.1% (inactive) and -18.2% (inactive). Further, the activation in [9] was 20.6% (inactive); in test [12] it was -5.88% (inactive) and -4.48% (inactive) and -7.69% (inactive). Moreover, the activity in test [19] is -93%; in [21], -84.9%; in [22], -95%.

Source of the values: PubChem BioAssay (NCATS).
